T1: USP38, Q8NB14
T1 chain: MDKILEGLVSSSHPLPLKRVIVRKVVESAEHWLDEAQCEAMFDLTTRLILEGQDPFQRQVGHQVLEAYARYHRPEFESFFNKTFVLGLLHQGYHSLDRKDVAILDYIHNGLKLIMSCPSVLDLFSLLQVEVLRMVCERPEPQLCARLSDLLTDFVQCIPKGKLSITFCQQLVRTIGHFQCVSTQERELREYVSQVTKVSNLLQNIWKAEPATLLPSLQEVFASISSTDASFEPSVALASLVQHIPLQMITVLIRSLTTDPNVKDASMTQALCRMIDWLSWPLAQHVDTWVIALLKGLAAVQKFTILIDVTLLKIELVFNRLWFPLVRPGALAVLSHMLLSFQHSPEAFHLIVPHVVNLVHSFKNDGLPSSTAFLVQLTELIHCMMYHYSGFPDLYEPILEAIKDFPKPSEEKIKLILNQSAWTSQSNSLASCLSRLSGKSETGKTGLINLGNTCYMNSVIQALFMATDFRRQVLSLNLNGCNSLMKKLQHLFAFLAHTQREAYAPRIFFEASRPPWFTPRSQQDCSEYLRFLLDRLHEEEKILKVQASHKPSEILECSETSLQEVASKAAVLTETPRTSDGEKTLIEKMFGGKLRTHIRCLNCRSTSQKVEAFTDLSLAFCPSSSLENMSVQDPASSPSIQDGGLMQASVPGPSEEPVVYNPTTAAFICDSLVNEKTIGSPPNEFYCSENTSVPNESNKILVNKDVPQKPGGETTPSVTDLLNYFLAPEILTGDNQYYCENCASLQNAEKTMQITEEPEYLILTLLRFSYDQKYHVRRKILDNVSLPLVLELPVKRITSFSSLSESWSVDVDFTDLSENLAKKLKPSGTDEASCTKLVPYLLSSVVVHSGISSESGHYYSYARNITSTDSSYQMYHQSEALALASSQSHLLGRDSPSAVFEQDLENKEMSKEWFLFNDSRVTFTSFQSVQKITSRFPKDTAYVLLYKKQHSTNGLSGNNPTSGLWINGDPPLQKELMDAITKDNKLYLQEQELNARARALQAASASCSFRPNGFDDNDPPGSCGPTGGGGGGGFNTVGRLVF

B1: usp_38_diff_out_18_28_431 (protein)
chain: AEAAIQAKIDAAEKEMDALIDEYVKVATEGFLALDESDKGEELEAAINELADAVGAAAAAVNEMRRNRDDPAAVDAQLAKFNAAKKKAKEKIKEIKKLLK
B2: usp_38_diff_out_18_28_432 (protein)
chain: EEEEIKKLIEEAEKKMDELIDEYVKISTEGFLKINESDKGEELLEAINELADEVGKAAKAVNEMRKNRNDKEKVEEYLKKFEEAYKKAKEKIEEIKKLIE
B3: usp_38_diff_out_18_28_433 (protein)
chain: SLEANRALIAKYEAEADALIDEATKAATEGFLKYHENPDDEKLLEAINKLMDAVGKAAAAVRRMREHIHDPEAVAKYAKEFEKAKKEAEEKLKELKKLIK
B4: usp_38_diff_out_18_30_434 (protein)
chain: EEEDEETEEYIRNKLLEFTAESTRDLAERVRRRLPDSPRAREIARLLEEASELLKKRTPEALEEAARLLERALELAEADPRATDRLLTSLRGLLTVVKEL
B5: usp_38_diff_out_18_30_435 (protein)
chain: EEEDEETQKFIDEELRKILAESTEELAREVRRRLPDSPEAREIAELLEEASRLIKEGTPEALKKALEKLERALELLKKNPQAPDRLLTATAGMIEVLKEL
B6: usp_38_diff_out_18_30_436 (protein)
chain: SAEDEETERYIREALRKATAESLRELAERLERRLPDSPEAREIVALVREAARLLEEGTPEALAQAAALLRRALALLEADPRATDRELTALRGLLVVVEEL
B7: usp_38_diff_out_18_31_437 (protein)
chain: SLREEAERVAEEARRLAEELKEKSKELKEAIKKGDKEKAEKLMEEMERLKEELGRAYLRLRDLAREDPSNRPLLKEVTKEANEAVDEYTEAEEAYFLFKA
B8: usp_38_diff_out_18_31_440 (protein)
chain: SLRERAERVREELERAAERMKRLAEELKEAIKAGDRERAERLMEEMDREMERLGRAYLELRDLAREDPSLRPLLKEAERRANEAVDAYTEAATAYHLFKA
B9: usp_38_diff_out_18_31_441 (protein)
chain: SLRERGREVAERAREAIRRLRELAERLLEAIKEGKREEAEELAKEMDEELVELGRAYQELRDLAREDPSLRPLLKEVEEEANEAIDLYNKAMEELFLFKS
B10: usp_38_diff_out_18_31_442 (protein)
chain: SVVEEAKRVAKEALEAIEKLKKTIDELKKAIGKDPKKAEELLKKARELLKKFSELYLRLRDLRRQAPEQIRPLLEELEKKADEAIDKYEEAETAYFLAKA
B11: usp_38_diff_out_1_101_11 (protein)
chain: LEAELAAARAEFDAAAADLLAAARAALAEVKALGDAAAAARFARYLAAYESFIADTRRTADEIAEQDKESAIEFLKAATENLRTLKEEVEAELARIKAKL
B12: usp_38_diff_out_1_101_12 (protein)
chain: LEAELAKAREAFRAAVAEVEAVLEEAEALAKAAGDAARAARWARQLAAVRAWRADLERTLEEIAAQDLESALELAKAALENAKTLLAEAKAELAAYKAKL
B13: usp_38_diff_out_1_101_4 (protein)
chain: MEERLEKAKKEIEEALEEIIKIYEETAKAAKAAGDEALAERWKRFAEAMRTYRESLERTLEELREQDLESALAFAEAALEVTKSLLKEAKEEAEKAKKAL
B14: usp_38_diff_out_1_101_6 (protein)
chain: IEKELKKALEEFNKTLDETIKVYEEIEKLYKEMGNEEKAERAQRQRDALETYRKDTTAFIEELYKEDPESALELAKLALENAKTILKEAEKELKEVKAEK
B15: usp_38_diff_out_1_101_7 (protein)
chain: LEEELKKALEEFNETIDKAIKVYEEIAKLYKKMGKEEKAEKAERQRKALETWREDSTAFIEELAKEDLESALELAKLALENAKTILKEAEEELKKVKAEE
B16: usp_38_diff_out_1_101_8 (protein)
chain: LEEELEKALKEFNETIEKAMEAWKEIAKIYKELGNEEKAEKAERQLAALESYKKEHTKFIEELKKEDLESALELAKLSLKNAKSILKEAEERLKKAKALK
B17: usp_38_diff_out_1_101_9 (protein)
chain: MEAELAAAKAAFDAAAAALLKAAEDALAKIKAEGTPEQAAEMERHLAAIKSFIADSRKTLEEIAEQDKEAAIEFANAATTVLNILTAEVKEETARLLAKA
B18: usp_38_diff_out_1_147_13 (protein)
chain: SAADEADREAEAEAREKLRRFAWESLEELEKNRDKLSLDRLTIGAGGLLVVALELGDEELLLRVAALLLEDPEVLARVRARLSPEERARLEAAVARVRAA
B19: usp_38_diff_out_1_147_14 (protein)
chain: SAADEADAAAQAEIDERLRRFARESLDDFEANRDRYSPDRATVALGGLITTAIELGDRELLLRAAALLLKDPAVRAAVLARLDPAARAAFEEAEAEVRAA
B20: usp_38_diff_out_1_147_15 (protein)
chain: SPADEADAEAEAEARERLREFARESLDELEANRDRLSLDRRVTQAGGLFTIAVELGDRELLLRVAALLLEDPEALAAVRARLSPEERAALEAAVAEVRAA
B21: usp_38_diff_out_1_153_16 (protein)
chain: SELEKMKEELEKILEEAKKLKEEIEKLIKEGKMTREKVDKYADELAELAKRFRELRSKAAENPEYYKELKELFKETLKALNEAVDALTKAAEQVFLKEAE
B22: usp_38_diff_out_1_153_17 (protein)
chain: SRLEELKKRLEEILEEAKRLKEEIERLIAEGTMTREKVDEYADRLGKLAVEFREIRAEAAEDPEIYKELKELFKETEKALNEAVDALERAGRLVFLREAE
B23: usp_38_diff_out_1_153_18 (protein)
chain: SRLDELRARLERILAEARELKAEIKALIEAGTMTREKVEEYADRLAALAAEFREIRAEAAEDPAAYAALRPLFRETQAALDEAVDALEEAGRLVFEREAE
B24: usp_38_diff_out_1_153_19 (protein)
chain: SELEELKKELEKIKEEAKKLKEEIEKLIKEGKMTREKVDEYADKLGELAKRFREIRSKLAQNPEAYKELKELLKETEKELNEAVDALNEAGRLVFLKEAE
B25: usp_38_diff_out_1_153_20 (protein)
chain: SRLEELRKELEEILEEAKRLRDEIERLIAEGRMTRELVDRYADRLGELAARFREIRAELADDPEAYKELRPLLKETQAALDAAVDALERAGRLVFLREAE
B26: usp_38_diff_out_1_153_21 (protein)
chain: SELEELKKELEEILEEAKKLKEEIEKLIKEGKMTLEKVDKLADELGRLSKRFREIRSKAAENPEYYEKLKELFKETEEELNKAVDALNEAGRLVFLKEAE
B27: usp_38_diff_out_1_153_22 (protein)
chain: MKEEELEKKVEEIKKKAKELLKEAKKLLESGKATREEVDKLADELGKLAVELRELRSEAAEDEEVYKKLKEKFKEAEKALNEAVDALNEAARRVFLKEAE
B28: usp_38_diff_out_1_153_23 (protein)
chain: MKEEELRKRLEEIKKKAEELKKEAEALLKSGNATREKVDALADKLGALAVELRELKALAAQDPEVYKALKPLFKETEKALNEAVDALNEAARQVFLKEAE
B29: usp_38_diff_out_1_153_24 (protein)
chain: VKLEELKKRVEEITKRAKELKKEAEELLKSGNATREEVDRLADELGRLAVELRELRSIAAEDEEVYKALKPLFKEANEALDEAVDALNEAGRRVFLKEAE
B30: usp_38_diff_out_1_153_25 (protein)
chain: SELEELKKKVEEIKKEAEKLKKEAEELIKSGEATREKVEELADKLGKLSVELREIRSKAAESGEYYKELKPLFKEAEEALNEAVDALEKAAREVFLKEAE
B31: usp_38_diff_out_1_153_26 (protein)
chain: SELEKLEKEIKKITEEAKKLKEEAEKLIEDGTATREKVDELADRLGKLAVELREIRSKAAESGDYYKKLKPLFEEAEKALNEAVDALNKAGTLVFEKEAE
B32: usp_38_diff_out_1_153_27 (protein)
chain: SELEELKKKIEEITKEAEKLKKEAEKLIKDGTATREKVDELADKLGKLAVELREIRSKAAESGEYYKKLKPLFKKAEKALNEAVDALNKAATLVFEKEAE

Molecular target: T1, USP38, Q8NB14
Assay: median log2 fold change of GCK-ALFA target abundance (FLAG IP / Myc IP barcode read proportion) (log2 ratio); each designed protein is fused to an ALFA-tag nanobody in HEK293 cells to bring the named protein to FLAG-tagged glucokinase (GCK); Myc marks an untargeted standard; higher = target protein stabilised (more abundant)
Settings: target protein: 3xFLAG-MCP-GCK-ALFA reporter; HEK293 landing pad (RPLP)
Procedure, shortened: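 Sequencing of reverse-transcribed, amplified circular RNA barcodes from anti-FLAG and anti-Myc immunoprecipitates provided the readout for an ALFA-nanobody-fused binder library recombined into HEK293 landing-pad cells. Those cells were induced with 2 μg mL^−1 doxycycline, transfected with a plasmid expressing a FLAG-tagged target and a Myc-tagged standard, and lysed after 48 h. Target abundance is the per-binder median log2 ratio of FLAG to Myc barcode read proportions. Only barcodes at a proportion of ≥10^−7 in both replicates and binders with ≥3 barcodes per replicate were kept, with a 10^−6 pseudocount added before the two replicates were pooled.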

| Binder | median log2 fold change |
| --- | --- |
| B1 | -0.437 |
| B2 | -0.257 |
| B3 | 0.116 |
| B4 | -0.134 |
| B5 | 0.231 |
| B6 | 0.0576 |
| B7 | -1.39 |
| B8 | -0.671 |
| B9 | -0.642 |
| B10 | -0.788 |
| B11 | -0.315 |
| B12 | -0.00433 |
| B13 | -0.644 |
| B14 | -0.129 |
| B15 | -0.366 |
| B16 | 0.118 |

| Binder | median log2 fold change |
| --- | --- |
| B17 | -0.957 |
| B18 | -1.17 |
| B19 | 0.247 |
| B20 | 0.0346 |
| B21 | -0.51 |
| B22 | -0.168 |
| B23 | 0.0475 |
| B24 | -0.00147 |
| B25 | -0.0906 |
| B26 | 0.358 |
| B27 | 0.146 |
| B28 | 0.0874 |
| B29 | 0.085 |
| B30 | -0.027 |
| B31 | 0.457 |
| B32 | 0.0209 |
